This is a sample that favours compounds with a hit; in the whole collection about 3.8% have one here.
tim23-1 inh: tim23-1 yeast growth inhibition; S. cerevisiae tim23-1 growth, BacTiter-Glo luminescence, 24 h; inhibition, % at 20 µM; actives 1.3% (n = 330,000);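 active = growth inhibition of the mutant yeast at or above 50%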;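 note: temperature-sensitive mutant grown at 25 °C; plate controls were DMSO-treated mutant yeast for no effect and medium wells lacking yeast for full effect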
tim10-1 inh: tim10-1 yeast growth inhibition | S. cerevisiae tim10-1 ts strain growth, BacTiter-Glo, 24 h | inhibition, % at 20 µM | actives 2.2% (n = 330,000);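 active = inhibition of at least 40%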;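 note: mutant grown at 25 °C; 0% = DMSO wells with yeast and 100% = wells holding no yeast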
TIM10 inh: growth inhibitors of TIM10 yeast strain; S. cerevisiae TIM10 strain growth, BacTiter-Glo luminescence, 24 h; AID 463195; actives 1.4% (n = 330,000); inhibition, % at 10 µM;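 active = inhibition of 40% or more at the single tested concentration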;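 note: wild-type TIM10 isogenic control strain grown at permissive 25 °C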
PfHsp90 set2: reduces growth (ATP signal) of yeast expressing P. falciparum Hsp90 | S. cerevisiae expressing PfHsp90, BacTiter-Glo ATP, 48 h; yeast lacking PDR1 and PDR3 efflux regulators | inhibition, % at 9.4 µM | actives 0.32% (n = 310,000);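 active = every replicate shows inhibition above about 80%, whatever the replicate mean, limit read from the data; inconclusive = mean inhibition reaches the set limit but some replicate falls short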;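 note: 0% = DMSO neutral controls and 100% = 20 µM radicicol positive controls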
B2AR ag: agonists of human beta-2 adrenergic receptor inducing internalization. Am2.2-beta2AR cells, FAP receptor internalization, flow cytometry. P07550. response, % (no concentration beside the values). actives 0.43% (n = 340,000);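 active = response above a set limit, near 3 SD of response in nonfluorescent compounds, cut at about 42% in these data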
Target sequence (P07550 whole entry, looked up): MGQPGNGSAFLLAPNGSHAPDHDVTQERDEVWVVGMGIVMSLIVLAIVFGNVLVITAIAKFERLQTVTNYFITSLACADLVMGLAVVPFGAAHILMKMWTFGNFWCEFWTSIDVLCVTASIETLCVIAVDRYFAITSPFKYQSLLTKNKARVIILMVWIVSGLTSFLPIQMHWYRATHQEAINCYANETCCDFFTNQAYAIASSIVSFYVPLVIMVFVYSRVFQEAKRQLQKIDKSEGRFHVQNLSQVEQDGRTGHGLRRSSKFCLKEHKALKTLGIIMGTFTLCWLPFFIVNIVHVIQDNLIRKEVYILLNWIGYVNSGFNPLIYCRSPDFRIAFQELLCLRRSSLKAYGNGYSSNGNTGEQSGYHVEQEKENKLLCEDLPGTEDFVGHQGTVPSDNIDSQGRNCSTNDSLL
tim10-1 confirm: confirmation of tim10-1 mutant yeast growth inhibitors; shares compounds with tim10-1 inh; S. cerevisiae tim10-1 ts strain growth, BacTiter-Glo, 24 h; inhibition, % at 20 µM; actives 56% (n = 7,400); AID 463213;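 active = inhibition of yeast growth at or above a set limit in either of two repeat tests at 20 µM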;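 note: tim10-1 mutant grown at permissive 25 °C to find synthetic lethal compounds; 0% = DMSO yeast wells and 100% = medium wells without yeast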
tim10 confirm: confirmation of TIM10 yeast growth inhibitors; shares compounds with TIM10 inh; S. cerevisiae tim10 strain growth, BacTiter-Glo luminescence, 24 h; inhibition, % at 10 µM; actives 63% (n = 4,600); AID 463215;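 active = inhibition of yeast growth at or above a set limit in either of two replicates at 10 µM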;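 note: this counterscreen used the strain with wild-type TIM10; 0% = yeast with DMSO and 100% = medium wells lacking yeast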
tim23-1 confirm: tim23-1 yeast growth inhibition, confirmed. shares compounds with tim23-1 inh. inhibition, % at 20 µM. actives 83% (n = 4,400). S. cerevisiae tim23-1 growth, BacTiter-Glo luminescence, 24 h;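 active = inhibition above about 39% in either of two replicate wells at 20 µM, limit read from the data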;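 note: temperature-sensitive tim23-1 mutant grown at 25 °C; 0% = DMSO wells with yeast and 100% = medium wells without yeast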
An asterisk follows results filed as active; ? = inconclusive; / = no result given.

SMILES | tim23-1 inh | tim10-1 inh | TIM10 inh | PfHsp90 set2 | B2AR ag | tim10-1 confirm | tim10 confirm | tim23-1 confirm
CCOc1cccc(NC(=O)/C(C#N)=C\c2cccnc2)c1 | 81* | 61* | 52* | 1 | 20 | 40* | 48* | 79*
COc1ccccc1C/C(N)=N/O | -1 | 10 | 13 | 2 | -3 | / | / | /
N#C/C(=C(/O)CCl)c1nnc2n1CCCCC2 | 2 | 1 | -28 | -26 | 0 | / | / | /
COc1cc2cc(-c3ccc(O)cc3O)nc(C)c2cc1OC | 51* | 40* | 46* | 6 | 13 | 32* | 43* | 55*
Cc1ccc2c(c1)C(=O)C(=O)N2CCOc1ccccc1 | 43 | 13 | 12 | -4 | -2 | / | / | /
Cc1ccc(CNC(=O)c2ccc([N+](=O)[O-])o2)cc1 | 64* | 62* | 67* | 8 | 3 | 57* | 40* | 54*
N/C(=N\OC(=O)N1c2ccccc2Sc2ccccc21)c1ccccc1 | 66* | 61* | 84* | -9 | 31 | 48* | 85* | 50*
Cc1cccc(C(=O)N/N=C/c2cc(Br)c(Br)o2)c1 | 60* | 41* | 45* | 14 | 22 | 17 | 26 | 76*
O=S(=O)(c1ccc(F)cc1)N1CCC2(CC1)OCCN2S(=O)(=O)c1cccs1 | 16 | 30 | 8 | / | 4 | / | / | /
COc1ccc(/C=C/c2nc3ccccc3n2C)cc1 | 66* | 57* | 70* | 22 | -11 | 49* | 67* | 47*
CC(C)c1ccc(/C=C/C(=O)N2CCOCC2)cc1 | 11 | 15 | 19 | 13 | -5 | / | / | /
S=c1[nH]nc(C2CCCCC2)n1/N=C/c1ccccc1Br | 52* | 42* | 35 | -16 | 9 | 26 | / | 63*
Oc1ccccc1-c1cc(-c2cccc(F)c2)n[nH]1 | 64* | 41* | 23 | 6 | 4 | 19 | / | 52*
COC(=O)[C@]1(C)CCC[C@@]2(C)C3CC[C@@]4(C)C[C@]3(CCC21)CC(=O)N4 (stereo partly specified) | 37 | 10 | 6 | / | 5 | / | / | /
O=C1NC(=S)NC1(c1ccccc1)c1ccccc1 | / | / | / | / | -3 | / | / | /
CCCc1cc(=O)oc2c(C)c(OCC(=O)NCCCN3CCOCC3)ccc12 | 6 | -4 | -7 | -17 | -8 | / | / | /
COc1ccc(/C=C(/C(=O)c2ccc(Cl)cc2Cl)n2cncn2)cc1 | 76* | 64* | 77* | 7 | 18 | 70* | 78* | 49*
CCc1nc2sc3ccccc3c(=O)c2c(=O)n1Cc1ccco1 | 53* | 69* | 34 | -80 | -42 | 61* | / | 62*
N#C/C(=C\c1c(Oc2ccccc2F)nc2ccccn2c1=O)C(=O)NC1CCS(=O)(=O)C1 (stereo unspecified) | 9 | -7 | -5 | -5 | -3 | / | / | /
COc1cc(OC)cc(-c2nc3ccccc3c(=O)n2OC(=O)c2ccc(Br)cc2)c1 | 58* | 49* | 61* | 1 | 16 | 38* | 35* | 72*
Cc1nc(N)c(CC(Br)CBr)c(Cl)n1 (stereo unspecified) | -9 | 10 | 3 | -1 | 0 | / | / | /
CC[C@]12c3[nH]c4cc(-c5ccco5)ccc4c3CCN1C(=O)[C@@H](CC(=O)NC(C)(C)C)C[C@@H]2C(=O)N1CCN(C(=O)C2CC2)CC1 | 31 | 7 | 3 | -15 | -10 | / | / | /
O=C1C(N2CCOCC2)=C(n2nnc3ccccc32)C(=O)c2ccccc21 | 83* | 64* | 78* | 38 | -3 | 60* | 69* | 89*
Cc1cc(C)c(C(=O)CC(=O)c2ccccc2Cl)c(O)c1 | 65* | 48* | 39 | -6 | 4 | 36* | / | 76*
COc1cccc(-c2c(C(=O)N/N=C(\C)c3cccnc3)nnn2-c2nonc2N)c1 | 10 | 21 | 3 | -5 | -8 | / | / | /
SMILES | tim23-1 inh | tim10-1 inh | TIM10 inh | PfHsp90 set2 | B2AR ag | tim10-1 confirm | tim10 confirm | tim23-1 confirm
COc1ccc(OC)c(NC(=O)Nc2c(O)ccc3ccccc23)c1 | 16 | 15 | 15 | 18 | 8 | / | / | /
O=C(Cc1ccc(NC(=O)C2CCN(C(=O)CCc3ccccc3)CC2)cc1)Nc1ccc(C(=O)N2CCOCC2)cc1 | / | / | / | 13 | 4 | / | / | /
Cc1cccc(C(=O)O/N=C(\N)c2cccc([N+](=O)[O-])c2)c1 | 53* | 74* | 58* | 5 | 4 | 80* | 49* | 51*
O=[N+]([O-])c1ccc(N2CCCCC2)cn1 | -14 | 2 | 9 | -23 | -2 | / | / | /
Brc1ccc(-c2nnc3ccc(Nc4ccccc4)nn23)cc1 | -6 | 11 | 5 | / | / | / | / | /
CC(C)C[C@@H](CNCC(=O)[C@H](Cc1ccccc1)NC(=O)c1[nH]cnc1C(=O)N[C@H](CN)CC(C)C)NC(=O)c1nc[nH]c1C(=O)N[C@@H](CC(=O)O)C(=O)O | / | / | / | -42 | -4 | / | / | /
Cc1ccc(C)c(NC(=S)NNc2ccc(F)cc2F)c1 | 58* | 47* | 13 | -7 | 4 | 42* | / | 57*
O=c1cnn(-c2ccccc2)c(-c2ccccc2)c1 | 65* | 54* | 76* | -28 | 3 | 62* | 64* | 70*
COc1cccc(Nc2ccc([N+](=O)[O-])c3nonc23)c1 | 70* | 57* | 30 | -15 | 3 | 22 | / | 78*
O=C(Nc1cc(S(=O)(=O)N2CCOCC2)ccc1N1CCCCC1)c1ccccc1 | 31 | 16 | 13 | / | 6 | / | / | /
Cc1ccc(-c2csc(NC(=O)c3ccccc3F)c2C(=O)O)cc1 | 83* | 79* | 74* | 31 | 7 | 79* | 84* | 88*
CCCOc1ccc(C(=O)N/N=C/c2c[nH]c3ccc(Br)cc23)cc1 | 55* | 43* | 18 | 14 | 12 | 37* | / | 54*
O=c1/c(=C/c2ccco2)sc2nc(-c3ccccc3Br)nn12 | 57* | 45* | 64* | 3 | 10 | 41* | 51* | 45*
COc1cccc(/C=C2\NC(=O)NC2=O)c1O | -5 | 5 | -14 | 7 | 1 | / | / | /
Cc1cccc(NC(=O)c2ccc([N+](=O)[O-])o2)c1C | 50* | 62* | 56* | -16 | 10 | 61* | 42* | 39*
CCC(C)n1c(/C=C/c2ccccc2)nc2ccccc21 (stereo unspecified) | 53* | 45* | 44* | -11 | 5 | 35* | 23 | 50*
C#CCOCCOCCOCCNc1nc(N2CCN(C(=O)CCCCCCCCCCNC(=O)[C@H](CCCCN)n3cc(CCCC(=O)O)nn3)CC2)nc(N2CCN(C(=O)CCCCCCCCCCNC(=O)[C@H](CCCN=C(N)N)n3cc(C[C@@H](C)CC)nn3)CC2)n1 | 52* | 44* | 11 | 18 | -687 | 38* | / | 53*
O=C(NC1CCCc2c1cnn2-c1ccc(F)cc1F)c1ccccc1N1CCOCC1 (stereo unspecified) | -4 | 7 | -27 | -29 | 2 | / | / | /
Cc1cc2c([nH]c3ccccc32)c2c1OC(C)(C)C=C2 | 56* | 63* | 23 | 18 | 14 | 49* | / | 70*
